Screens (PubChem)
Hits are enriched below; roughly 1.8% of the tested compounds scored in any of these assays.
PAD4 FP inh: inhibitors of human PAD4; recombinant PAD4, RCA probe fluorescence polarization; inhibition, % at 6.36 µM; Q9UM07; 330,000 compounds, 0.41% hits; AID 485272;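 active = percent inhibition above a cutoff equal to the mean of all tested compounds plus 3 SD, cut at about 15% in these data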;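 note: 0% = PAD4 with RCA probe and DMSO and 100% = probe without PAD4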
LYPLA1 inh: blocks human lysophospholipase 1, a PME1 counter-screen | O75608 | recombinant LYPLA1, FP-Rh probe fluorescence polarization | inhibition, % at 5.9 µM | 320,000 compounds, 0.16% hits;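 active = inhibition above the mean of all tested compounds plus 3 SD, set per campaign, cut at about 14% in these data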;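 note: inhibitors block serine hydrolase probe labeling of LYPLA1 so polarization falls; 0% = enzyme with DMSO and 100% = wells lacking LYPLA1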
Target sequence (O75608 whole entry, looked up): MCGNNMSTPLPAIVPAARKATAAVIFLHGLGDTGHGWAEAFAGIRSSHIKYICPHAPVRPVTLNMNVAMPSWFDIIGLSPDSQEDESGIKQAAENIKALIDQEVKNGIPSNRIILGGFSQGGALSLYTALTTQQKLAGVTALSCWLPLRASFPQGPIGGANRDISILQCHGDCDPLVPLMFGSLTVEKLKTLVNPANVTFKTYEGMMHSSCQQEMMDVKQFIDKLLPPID
LYPLA2 counter: LYPLA2 (human) inhibition in PME1 counter-screen; O95372; AID 2177; 320,000 compounds, 0.38% hits; inhibition, % at 5.9 µM; recombinant LYPLA2, FP-Rh probe fluorescence polarization;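 active = inhibition above the screen-wide mean plus 3 SD, limit set per campaign, cut at about 26% in these data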;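 note: 0% = LYPLA2 with DMSO and 100% = wells lacking LYPLA2 enzyme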
Target sequence (O95372 whole entry, looked up): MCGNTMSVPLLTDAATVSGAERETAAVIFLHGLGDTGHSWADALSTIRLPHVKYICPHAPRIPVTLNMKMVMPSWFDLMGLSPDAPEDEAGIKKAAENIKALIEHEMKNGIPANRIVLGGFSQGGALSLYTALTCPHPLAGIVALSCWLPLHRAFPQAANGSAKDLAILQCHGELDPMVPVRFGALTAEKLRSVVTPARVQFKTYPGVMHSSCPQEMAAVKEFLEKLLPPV
GSTO1 inh: GSTO1 inhibition, counter-screen for RBBP9 inhibitors; P78417; recombinant GSTO1, activity-based probe fluorescence polarization; inhibition, % at 5.96 µM; 300,000 compounds, 1.1% hits;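 active = inhibition above the campaign mean inhibition plus 3 SD, cut at about 35% in these data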;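 note: 0% = GSTO1-1 with DMSO and 100% = wells lacking GSTO1-1 enzyme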
Target sequence (P78417 whole entry, looked up): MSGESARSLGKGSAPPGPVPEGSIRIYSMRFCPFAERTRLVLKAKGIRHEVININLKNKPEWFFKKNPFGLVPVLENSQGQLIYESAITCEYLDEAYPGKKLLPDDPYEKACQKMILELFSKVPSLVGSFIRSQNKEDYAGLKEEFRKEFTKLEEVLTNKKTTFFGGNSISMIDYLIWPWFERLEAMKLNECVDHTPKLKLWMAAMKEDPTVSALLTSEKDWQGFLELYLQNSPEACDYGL
PME-1 primary: PME-1 (human) inhibition; Q9Y570; recombinant PME-1, FP-Rh probe fluorescence polarization; inhibition, % at 5.9 µM; 320,000 compounds, 0.53% hits; AID 2130;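 active = inhibition above the campaign mean of all compounds plus 3 SD, cut at about 26% in these data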;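 note: competitive labeling of PME-1 active site by serine hydrolase directed probe; 0% = PME-1 with DMSO and 100% = wells lacking PME-1 enzyme; inhibitors block probe labeling so polarization falls and inhibition rises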
Fam108B inh: counter-screen for RBBP9 inhibitors: inhibitors of mouse Fam108B; recombinant Fam108B, FP-Rh probe fluorescence polarization; inhibition, % at 9.51 µM; 300,000 compounds, 0.33% hits; AID 1947;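 active = inhibition above the screen mean inhibition plus 3 SD, computed separately per campaign, cut at about 18% in these data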;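 note: inhibitors lower polarization as less probe binds the enzyme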
Fam108b inh conf: Fam108b (mouse) hydrolase inhibition, confirmation assay | shares compounds with Fam108B inh | recombinant Fam108b, FP-Rh probe fluorescence polarization | inhibition, % at 9.51 µM | 930 compounds, 44% hits;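 active = inhibition above a limit from the primary screen, the mean over all compounds plus 3 SD, cut at about 19% in these data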;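 note: 0% = median of active Fam108b wells and 100% = catalytically dead S170A mutant; inhibitors free the probe so polarization falls as inhibition rises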
Fam108b inh: inhibits mouse Fam108b in gel-based ABPP; recombinant Fam108b, fluorophosphonate probe; AID 588649; 260 compounds, 44% hits; inhibition, % at 20 µM; shares compounds with Fam108B inh; in the data active = inhibition above about 40%
GSTO1 confirm: confirmation of human GSTO1 inhibitors; shares compounds with GSTO1 inh; recombinant GSTO1, probe fluorescence polarization; inhibition, % at 5.96 µM; 2,400 compounds, 54% hits; AID 2176;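 active = inhibition above the primary screen's cutoff, its mean inhibition plus 3 SD, cut at about 35% in these data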;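 note: loss of polarization as inhibitors block binding of rhodamine sulfonate ester activity probe; 0% = GSTO1 with DMSO and 100% = wells lacking GSTO1 enzyme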
An asterisk follows results filed as active; / = not tested or not shown; + = active, no number.

SMILES | PAD4 FP inh | LYPLA1 inh | LYPLA2 counter | GSTO1 inh | PME-1 primary | Fam108B inh | Fam108b inh conf | others
CC(=O)C1C(=O)c2c(cccc2[N+](=O)[O-])C1=Nc1ccc(S(N)(=O)=O)cc1 (stereo unspecified) | -1.6 | 2.5 | 9.8 | 20.5 | 26.2* | 20.2* | 21.7*
Cc1cc(C)c2nc(-c3cccc(Cl)c3)c(C)c(C(=O)N3CCOCC3)c2c1 | -4.0 | 0.1 | 4.4 | -2.2 | -6.5 | -0.5 | /
CCOc1cc(/C=C2\C(=O)N(c3nc(-c4ccc(Br)cc4)cs3)N=C2c2ccccc2)ccc1O | -10.2 | -17.1 | -17.2 | -47.4 | 10.1 | 42.4* | 42.4* | Fam108b inh=90.0*
CN(c1ccccc1)S(=O)(=O)c1ccc(NC(=O)c2nc(S(C)(=O)=O)ncc2Cl)cc1 | -6.7 | -12.6 | -3.2 | -27.0 | 47.0* | 32.0* | 23.7*
O=C(O)C1Nc2ccc(Br)cc2C2C=CCC12 (stereo unspecified) | 8.1 | -1.1 | 21.6 | 50.9* | -13.5 | 54.6* | 34.6* | Fam108b inh=40.0*;GSTO1 confirm=48.7*
O=C(CCCN1CCC(O)(c2ccc(Br)cc2)CC1)c1ccc(F)cc1 | 2.4 | 1.8 | 18.2 | -4.3 | 9.4 | 6.5 | /
CC1(c2ccccc2)NC(=O)N(CC(=O)N2CCN(S(=O)(=O)c3c(F)cccc3F)CC2)C1=O (stereo unspecified) | 2.4 | / | / | / | / | / | /
Oc1cccc2cc3cccc(O)c3c(O)c12 | -11.4 | -22.2 | -7.7 | 26.1 | 20.1 | 25.1* | 4.4 | Fam108b inh=55.0*
O=C(O)c1ccc2c(c1)[C@@H]1C=CC[C@@H]1[C@H](c1ccccn1)N2 | 0.0 | -7.3 | 10.3 | 50.5* | -34.5 | 38.7* | + | Fam108b inh=0.0;GSTO1 confirm=9.4
CC1=NN(c2cccc(C(=O)O)c2)C(=O)/C1=C\C=C\c1ccco1 | 6.2 | 1.2 | -4.2 | 55.0* | -6.8 | 24.4* | 29.4* | GSTO1 confirm=28.3
C/C(=N\NC(=O)c1cc2ccccc2cc1O)c1cccs1 | -1.5 | -4.3 | 6.7 | 19.7 | -6.1 | 18.6* | -6.2
COc1cccc(/C=N/NC(=O)c2ccc(-c3ccccc3)cc2)c1O | -5.5 | -3.5 | -3.1 | 5.2 | -7.0 | 6.4 | /
CC(C)Nc1nnc(SCC(=O)Nc2ccc3c(c2)C(=O)c2ccccc2C3=O)s1 | -6.2 | -7.0 | 21.6 | 3.5 | 57.0* | 30.4* | 11.6
C=C(C(=O)Oc1ccccc1C(C)(C)C)c1ccccc1 | 1.4 | -9.5 | -12.3 | / | -13.4 | / | /
O=C1C(=O)c2ccc(-c3ccccc3)cc2-c2ccccc21 | -2.9 | -4.3 | 14.2 | 87.4* | 16.0 | 54.4* | 69.3* | Fam108b inh=15.0;GSTO1 confirm=90.6*
O=C(Nc1ccc(S(=O)(=O)Nc2nccs2)cc1)c1ccc(=O)[nH]c1 | 2.9 | -4.0 | 0.2 | -149.5 | -19.1 | 18.4* | 9.6
C=CCN(c1ccccc1)S(=O)(=O)c1cccc(C(=O)NCC(c2cccs2)N2CCOCC2)c1 (stereo unspecified) | 0.6 | 2.9 | 5.3 | 11.5 | 0.3 | 2.1 | /
Cn1nccc1C(=O)NC1CCCc2c1cnn2-c1ccc(C(C)(C)C)cc1 (stereo unspecified) | -3.5 | 1.9 | 7.5 | 24.9 | 1.5 | 5.2 | /
O=C(Nc1ccc(-c2csc(Nc3ccc(Cl)cc3)n2)cc1)c1cc([N+](=O)[O-])cc(C(F)(F)F)c1 | 0.5 | -17.3 | -9.1 | 0.0 | 8.5 | 29.4* | -5.2
CC(=O)N1N=C(c2ccco2)CC1c1cccs1 (stereo unspecified) | -2.6 | 0.8 | 6.1 | 3.8 | 2.9 | 6.0 | /
COc1ccc(CNC(=O)c2ccc3nccnc3c2)cc1 | -0.6 | 4.5 | 8.5 | 6.0 | -0.6 | 19.0* | 5.1
COC(=O)CCC(=O)OC1(C)C(=O)C2=COC(c3ccc(OC)cc3)=CC2=C(Br)C1=O (stereo unspecified) | -1.6 | -2.5 | 0.5 | 20.2 | -0.2 | 1.8 | /
COC(=O)C(Cc1ccccc1)NC(=O)c1ccc(NS(=O)(=O)c2ccc3[nH]c(=O)[nH]c3c2)cc1 (stereo unspecified) | 0.6 | 0.1 | -0.5 | / | 7.3 | / | /
O=S(=O)(Nc1ccncc1)c1cc(Cl)c(Cl)cc1Cl | 1.7 | 0.8 | 5.7 | 5.7 | 3.7 | -3.6 | /
Cc1ccc(S(=O)(=O)N2C[C@@H]3CCCC[C@@H]3[C@@H](C)[C@H]2CC(=O)c2ccccc2)cc1 | -2.7 | / | / | / | / | / | /
SMILES | PAD4 FP inh | LYPLA1 inh | LYPLA2 counter | GSTO1 inh | PME-1 primary | Fam108B inh | Fam108b inh conf | others
CC(C)CCC(CCNCc1ccccn1)c1ccc(Cl)cc1 (stereo unspecified) | -2.3 | 0.3 | -11.8 | -6.1 | 0.2 | -0.7 | /
O=S(=O)(c1ccc2nc(-c3ccco3)c(-c3ccco3)nc2c1)N1CCOCC1 | -5.4 | -3.0 | 2.2 | 48.3* | 11.9 | 19.5* | 11.5 | GSTO1 confirm=20.7
CC1(C)CC(=O)C2=C(C1)NC1=C(C(=O)c3ccccc31)C2c1cc([N+](=O)[O-])ccc1O (stereo unspecified) | -0.9 | -11.1 | -3.3 | 10.6 | 14.8 | 21.3* | 14.6
Cc1nc(SCC(=O)N2CCN(c3ccccn3)CC2)c(C#N)c(C)c1C | 0.2 | / | / | / | / | / | /
CN(C)c1ncc(C2=C(Cl)C(=O)C(N3CCCC3)=C(Cl)C2=O)s1 | 7.4 | -2.9 | 0.1 | 87.7* | 4.3 | 25.7* | -4.1 | GSTO1 confirm=81.1*
O=C(C[C@@H]1C/C=C\C[C@H](Cc2ccc(F)cc2)C(=O)OC[C@@H]2CCCN2C1=O)N[C@H](CO)Cc1ccccc1 | -0.5 | / | / | / | / | / | /
COc1cccc(Nc2nc(-c3cccc(N4C(=O)c5ccccc5C4=O)c3)cs2)c1 | 2.7 | -17.1 | -5.7 | -0.3 | 12.1 | 30.8* | 15.8
Cc1ccccc1OCC(=O)NC(=S)Nc1ccc(Br)c(C)n1 | -1.2 | -3.8 | 6.0 | -5.2 | 2.4 | 6.2 | /
CCOc1ccccc1Oc1c(C)oc2c(CN3CCN(CCO)CC3)c(O)ccc2c1=O | -2.5 | 0.1 | -1.2 | 11.8 | 0.5 | 5.9 | /
Cn1c2ccccc2c(=O)n2c(=O)c3ccccc3cc12 | 68.7* | 1.9 | 13.2 | 78.1* | 6.7 | 28.7* | 5.8 | GSTO1 confirm=12.5
NNc1nc2c(F)cccc2s1 | 1.5 | -1.3 | -0.2 | 7.9 | 17.6 | 1.7 | /
c1coc(-c2nnc(-c3ccco3)nn2)c1 | -6.8 | -5.5 | 10.9 | 67.8* | -2.3 | 21.9* | 15.8 | GSTO1 confirm=37.8*
COC(=O)Cn1c(=NC(=O)c2ccc(S(=O)(=O)N3CCOCC3)cc2)sc2cc(S(N)(=O)=O)ccc21 | -4.5 | 12.5 | -0.3 | -3.8 | 2.4 | -7.3 | /
COc1cc(/C=N/NC(=O)c2cc(C3CC3)[nH]n2)ccc1O | -0.9 | 0.0 | 6.7 | 5.4 | 11.0 | 2.9 | /
COc1ccccc1C1CCN(C(=O)c2ccc(C(C)(C)C)cc2)CC1 | 3.5 | -1.5 | -5.9 | 2.3 | -4.1 | 3.0 | /
CCN1C(=O)[C@H]2[C@H]3CN=C(SCc4ccc(C(=O)OC)cc4)N3[C@@](C)(C(=O)OC)[C@H]2C1=O | 5.3 | / | / | / | / | / | /
